Assay results taken from PubChem BioAssay (NCATS).
Inconclusive results are not listed. The source made the active and inactive calls. Calls come from the whole dose curve; as a rule, active = well fitted curve in the direction sought with a large enough effect; inconclusive = small, poorly fitted or top-dose-only effect, or another doubt; inactive = no such curve, though single readings can be large; an effect the other way counts as inactive or inconclusive.

Experiments:
[1] = MultiTox-Fluor Cytotoxicity Assay - LYMP1-003 - Live Cells (AID 962);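 note: cells exposed to compound for 16 hours at 37 °C; cytotoxic hits lower the live-cell protease signal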
Outline: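 Acute cytotoxicity is scored as a drop in live-cell protease activity in human lymphoblastoid LYMP1-003 cells after 16 hr compound exposure at 37 C. AC50 values come from Hill-equation modelling of concentration-response data.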

[2] = Cell Viability - LYMP1-003 - Assay at 24 hr (AID 963)
Outline: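 Cytotoxicity is scored as a concentration-dependent fall in ATP-linked luciferase signal in human lymphoblastoid LYMP1-003 cells treated 24 hr at 37 C in complete culture medium.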

[3] = Cell Viability - LYMP1-003 - Assay at 40 hr (AID 964); note: series mostly up to about 92 µM; nearly all actives have a fitted effect of over 60% in size
Outline: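 Luminescent ATP signal (CellTiter-Glo) served as the viability read-out after 40 hr compound treatment of human lymphoblastoid LYMP1-003 cells at 37 C. Decreases in ATP were fitted with the Hill equation to give AC50.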

[4] = Cell Viability - LYMP2-003 (AID 965);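 note: cells exposed to compounds for 24 h before reading; nearly all actives have a fitted effect of over 50% in size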
Outline: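 Human lymphoblastoid cells (2500/well) were pre-incubated 5 hr at 37 C, then exposed to compounds over a concentration range for 24 hr at 37 C. Intracellular ATP was read by CellTiter-Glo luminescence; AC50 came from Hill-equation fits.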

[5] = Cell Viability - LYMP2-004 (AID 966); note: nearly all actives have a fitted effect of over 65% in size
Outline: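 qHTS cytotoxicity: human lymphoblastoid line, 24 hr compound treatment, 37 C, complete medium. Viability read as cellular ATP via luciferase luminescence; tetraoctylammonium bromide served as positive control.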

[6] = Cell Viability - LYMP2-011 (AID 969); note: nearly all actives have a fitted effect of over 60% in size
Outline: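 In this qHTS cytotoxicity format, compounds are tested across concentrations on human lymphoblastoid cells in complete medium for 24 hours at 37 C. Viability is taken as cellular ATP measured by luciferase luminescence.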

[7] = Cell Viability - LYMP2-013 (AID 970); note: series mostly up to about 92 µM; nearly all actives have a fitted effect of over 55% in size
Outline: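 Cytotoxicity is scored as a concentration-dependent drop in intracellular ATP in human lymphoblastoid cells after 24 hr compound exposure at 37 C. ATP is quantified by luciferase luminescence, and AC50 values come from Hill-equation modeling.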

[8] = Cell Viability - LYMP2-015 (AID 971); note: nearly all actives have a fitted effect of over 55% in size
Outline: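 Cells are seeded at 2500 per well and incubated 5 hr at 37 C. Compounds are added across a concentration series for 24 hr at 37 C. CellTiter-Glo is added, and luminescence is read after 30 min at room temperature.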

[9] = Cell Viability - LYMP2-023 (AID 975); note: series mostly up to about 92 µM; nearly all actives have a fitted effect of over 55% in size
Outline: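 Steps: seed 2500 human lymphoblastoid cells per well, incubate 5 hr at 37 C, add compound for 24 hr at 37 C, add CellTiter-Glo, hold 30 min at room temperature, read luminescence. AC50 derived by Hill modelling.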

[10] = Cell Viability - LYMP2-025 (AID 976); note: series mostly up to about 92 µM
Outline: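 Acute cytotoxicity is scored as a concentration-dependent fall in intracellular ATP, measured by luciferase luminescence, in human lymphoblastoid LYMP2-025 cells exposed to compound for 24 hours at 37 C. AC50 values come from standard Hill fits.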

[11] = Cell Viability - LYMP2-002 (AID 977);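 note: series mostly up to about 92 µM; compound exposure lasted 24 h at 37 °C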
Outline: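 In this qHTS viability screen, 2500 human lymphoblastoid cells per well receive compound for 24 hr at 37 C, and luciferase-based ATP luminescence gives the viability signal. Tetraoctylammonium bromide serves as positive control.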

[12] = Cell Viability - LYMP2-006 (AID 978); note: series mostly up to about 92 µM; nearly all actives have a fitted effect of over 60% in size
Outline: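 Human lymphoblastoid cells, 2500 per well, were preincubated 5 hr at 37 C, then exposed to compounds for 24 hr at 37 C in complete medium. Viability was read as intracellular ATP by CellTiter-Glo luminescence; AC50 from Hill-equation fits of qHTS concentration-response data.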

[13] = Cell Viability - LYMP2-007 (AID 979);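 note: cells exposed to compound for 24 h before reading; nearly all actives have a fitted effect of over 60% in size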
Outline: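 Cells are seeded at 2500 per well and rested 5 hr. Compounds are then added over a concentration series for 24 hr at 37 C. CellTiter-Glo is added for 30 min at room temperature before luminescence reading.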

[14] = Cell Viability - LYMP2-008 (AID 980); note: nearly all actives have a fitted effect of over 60% in size
Outline: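 Cells seeded at 2500/well and rested 5 hr at 37 C; compounds added over a concentration range and incubated 24 hr at 37 C; CellTiter-Glo added, 30 min at room temperature; luminescence read and AC50 fitted with Hill model.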

[15] = Cell Viability - LYMP2-010 (AID 981); note: nearly all actives have a fitted effect of over 55% in size
Outline: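 Steps: seed 2500 LYMP2-010 cells per well; incubate 5 hr at 37 C; add compound; incubate 24 hr at 37 C; add CellTiter-Glo, wait 30 min at room temperature; read luminescence. Concentration-response fitted to Hill equation for AC50.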

[16] = Cell Viability - LYMP2-012 (AID 982)
[17] = Cell Viability - LYMP2-014 (AID 983); note: series mostly up to about 92 µM; nearly all actives have a fitted effect of over 50% in size
Outline: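 Cells are plated at 2500/well and left 5 hr at 37 C. Compounds are added across a concentration range and incubated 24 hr at 37 C in complete medium. CellTiter-Glo is added, and luminescence is read after 30 min at room temperature.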

[18] = Cell Viability - LYMP2-018 (AID 985); note: nearly all actives have a fitted effect of over 50% in size
Outline: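 Seed 2500 lymphoblastoid cells per well, incubate 5 hr at 37 C, add compound and incubate 24 hr at 37 C, add CellTiter-Glo, wait 30 min at room temperature, then read luminescence.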

[19] = Cell Viability - LYMP2-020 (AID 986)
Outline: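 Seed 2500 cells per well and incubate 5 hr at 37 C. Add compounds at a concentration series and incubate 24 hr at 37 C. Add CellTiter-Glo, wait 30 min at RT, read luminescence, and fit a Hill curve for AC50.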

[20] = Cell Viability - LYMP1-002 - Assay at 24 hr (AID 993)
Outline: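 Acute toxicity is measured as concentration-dependent loss of cellular ATP in a human lymphoblastoid line (Coriell LYMP1-002) after 24 h treatment in complete medium. ATP is quantified by luciferase luminescence and AC50 derived by Hill modelling.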

Measured: Potency

COC1=CC(=O)OC(CCc2ccccc2)C1 (stereo not given)
inactive: all assays above

COC1=CC(=O)O[C@@H](/C=C/c2ccc3c(c2)OCO3)C1
inactive: all assays above

Cc1ccc([N+](=O)[O-])cc1C
inactive: all assays above

C=C(C)C#N
inactive: all assays above

NC(=S)Nc1ccccc1
inactive: all assays above

c1ccc2c(c1)CCCC2
inactive: all assays above

O=NN(c1ccccc1)c1ccccc1
inactive: all assays above

CCCCOCCOP(=O)(OCCOCCCC)OCCOCCCC
inactive: all assays above

C=CC(=C)C
inactive: all assays above

CCSC(=O)Cl
inactive: all assays above
